VDR inh: Inhibitors of the vitamin D receptor (VDR): qHTS | Potency, µM, inactives show max response, negative = inhibition, actives largely listed as inhibitors | hit rate 0.93% among 400,000 | VDR-SRC2-3 peptide fluorescence polarization, 2 h
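Two reagent solutions held at 4 deg C in the dark were dispensed, compounds pinned at 23 nl, and the mixture incubated 2 h at room temperature. Read-out: fluorescence polarization of VDR–SRC2-3 peptide binding.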
GCN5L2 inh: qHTS Assay for Inhibitors of GCN5L2 | Histone acetyltransferase KAT2A (Homo sapiens), Q92830 | GCN5L2 HAT assay, ThioGlo1 CoA-SH fluorescence | Potency, µM (doses to about 58.9 µM), for inactives: at the highest dose activity change, negative = inhibition, usual class: inhibitors | hit rate 0.21% among 390,000 | AID 504327, 2011
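Titration-based screen in which CoA formation is detected via maleimide probe ThioGlo1 (50uM) turning fluorescent on thiol reaction; substrates H3(1-25) 75uM and acetyl-CoA 70uM, GCN5L2 20nM, 20 min incubation at room temperature.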
TrxR1 substrate: qHTS Assay for Substrates of Mammalian Selenoprotein Thioredoxin Reductase 1 (TrxR1): qHTS; Potency, µM (doses to about 114 µM), for inactives: at the top dose activity change, negative = substrate turnover; AID 588456, 2011; hit rate 0.01% among 390,000; purified TrxR1 substrate turnover, NADPH consumption readout; also: nearly all actives have a fitted effect of over 50% in size
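Rat TrxR1, dispensed at 90 nM, was prereduced with 400 uM NADPH (final) for 5 min at ~22 deg C, then incubated with compound 15 min before 400 uM selenite. A first-read NADPH fluorescence drop versus no-compound background flagged substrates.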
GLS inhibitor: qHTS for Inhibitors of Glutaminase (GLS) | Glutaminase kidney isoform, mitochondrial (Homo sapiens), O94925 | GLS enzymatic activity, qHTS titration | Potency, µM (highest dose often 45.5 µM), inactives show at the highest dose activity change, negative = inhibition, usual class: inhibitors | hit rate 0.21% among 410,000 | AID 624170, 2012
Target sequence (O94925 whole entry, looked up, canonical isoform): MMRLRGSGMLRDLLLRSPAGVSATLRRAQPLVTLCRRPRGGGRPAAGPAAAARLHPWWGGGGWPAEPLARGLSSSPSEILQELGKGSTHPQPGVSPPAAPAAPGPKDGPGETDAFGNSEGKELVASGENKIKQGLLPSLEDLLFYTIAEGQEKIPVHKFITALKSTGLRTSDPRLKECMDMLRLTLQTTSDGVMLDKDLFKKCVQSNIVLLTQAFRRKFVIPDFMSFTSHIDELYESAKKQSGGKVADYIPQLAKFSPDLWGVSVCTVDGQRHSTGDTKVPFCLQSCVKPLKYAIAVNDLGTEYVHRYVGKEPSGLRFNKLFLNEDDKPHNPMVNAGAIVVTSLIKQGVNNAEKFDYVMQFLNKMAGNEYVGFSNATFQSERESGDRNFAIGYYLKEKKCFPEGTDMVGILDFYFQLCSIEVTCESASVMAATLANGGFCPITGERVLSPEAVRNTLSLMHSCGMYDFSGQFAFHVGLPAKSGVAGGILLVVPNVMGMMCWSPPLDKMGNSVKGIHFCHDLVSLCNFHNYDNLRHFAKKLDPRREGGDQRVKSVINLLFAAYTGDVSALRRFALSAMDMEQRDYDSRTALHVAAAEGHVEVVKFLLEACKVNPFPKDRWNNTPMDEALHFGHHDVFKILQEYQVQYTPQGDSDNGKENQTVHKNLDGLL
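Assay buffer: 45 mM KH2PO4 pH 8.2, 0.02% Tween-20. hKGA acts on L-glutamine (1 mM solution added); product glutamate is reported by an oxidase/peroxidase Amplex Red coupling, with fluorescence taken at baseline and 30 min.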
Sfp inh: qHTS Assay for Inhibitors of Bacillus subtilis Sfp phosphopantetheinyl transferase (PPTase); AID 1490, 2009; Potency, µM, for inactives: largest response in the series, negative = inhibition, usual class: inhibitors; hit rate 3.5% among 310,000; 4'-phosphopantetheinyl transferase ffp (Bacillus subtilis), Q9F4F7; Biochemical Sfp PPTase activity, qHTS;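 also: the enzyme is Sfp with the accession as filed and its product quenches rhodamine fluorescence; 0% = enzyme reaction without inhibitor and -100% = no enzyme wells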
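Compounds were incubated with enzyme (final 15 nM) for 15 min at room temperature before substrate addition started the reaction. Fluorescence at 525 nm excitation, 598 nm emission was recorded immediately and after 30 minutes.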
TrxR1 inh: qHTS Assay for Inhibitors of Mammalian Selenoprotein Thioredoxin Reductase 1 (TrxR1): qHTS; recombinant rTrxR1, NADPH fluorescence consumption, selenite substrate; Potency, µM (series often up to 114 µM), without a hit: at the highest dose activity change, negative = inhibition, most hits filed as inhibitors; hit rate 1% among 390,000; also: nearly all actives have a fitted effect of over 65% in size
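Rat TrxR1 (90 nM in the dispensed reagent) was pre-reduced with 400 uM NADPH for 5 min at room temperature, then incubated with compound for 15 min. After 400 uM selenite was added, NADPH fluorescence (Ex 340/Em 450 nm) was followed for 8 min.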
The depositor's hits bear a star; ? = inconclusive; nt = no result given; ! = a repeat was not active; [ ] = remark or other dose. A selection: hits, their analogues and other compounds. The true share with any hit is near 3.8%. Calls follow the shape of the dose curve; as a rule, active = well fitted curve in the direction sought with a large enough effect; inconclusive = small, poorly fitted or top-dose-only effect, or another doubt; inactive = no such curve, though single readings can be large; an effect the other way counts as inactive or inconclusive. Unless noted, % is scaled to controls: 0 for no effect and ±100 for the full control effect; potency is read from the fitted curve at half-maximal effect.

SMILES	VDR inh	GCN5L2 inh	TrxR1 substrate	GLS inhibitor	Sfp inh	TrxR1 inh
Cc1cc(C(=O)NN)c2cc(Br)ccc2n1	-11%	4%	-10%	-15%	15%	-19%
O=c1c(O)c(-c2ccc(O)c(O)c2)oc2cc(O)ccc12	-15%	nt	2%	38%	40µM*!	-26%
O=C(NCc1nc2ccccc2[nH]1)c1cccc(Cl)c1	-4%	-4%	1%	0%	nt	2%
Cc1cccc(C)c1NC(=O)/C(=C/c1ccco1)c1ccccc1	-9%	-4%	8%[57.1 µM]	3%	22µM*	-13%[57.1 µM]
O=C(Nc1cccc(S(=O)(=O)Nc2ccccc2F)c1)c1ccco1	9%	-4%	8%[57.1 µM]	3%	nt	14%
CC(=O)NC(c1ccc(Cl)cc1)c1ccc2cccnc2c1O (configuration not stated)	-5%	nt	-2%	5%	nt	44%[2.29 µM]
O=C(NCCCCc1ccccc1)C1CCCC1	2%	-21%	-5%	-15%	-4%	16%[57.1 µM]
CC1CCC(C(=O)c2c(O)c3ccccc3oc2=O)CC1 (configuration not stated)	-3%	-11%	2%	-3%	13%	16%
CC(=O)NC12CC3CC(C1)CC(C(=O)Nc1nc4c(C)cccc4s1)(C3)C2	-3%	-3%	-2%	5%	-10%	2%
COc1ccccc1Cn1[nH]nnc1=S	-15%	?	9%[57.1 µM]	1%	40µM*	-20%[57.1 µM]
CC1(C)CC(=O)CC(=NCC(=O)O)C1	7%	-1%	18%	6%	-5%	32%
CCOC(=O)[C@]12CCC=C1N(CCC1=CCCCC1)C(=O)[C@H](CC(=O)NCc1cccc(C(F)(F)F)c1)C2	nt	nt	nt	-18%	nt	nt
O=c1c(CN2CCN(c3cccc(Cl)c3)CC2)coc2c(Cl)cc(Cl)cc12	0%	?	11%	1%	?	2%
O=C(CCCN1C(=O)/C(=C\c2cccs2)SC1=S)Nc1ccc(O)cc1C(=O)O	-16%	-15%	-1%	41%	7%	15%
CCCn1c(/N=C/c2ccccc2O)nc2ccccc21	-4%	?	4%[57.1 µM]	24%	1%	13%[57.1 µM]
CCCCCCCCn1c2c(c(=N)c3ccccc31)CCC2	-14%	-6%	6%[57.1 µM]	0%	13%	16%[57.1 µM]
COC(=O)CN1C(=O)S/C(=C/c2ccc(N3CCCCC3)o2)C1=O	32µM*	-14%	-15%	-23%	7.1µM*	3.5µM*
COc1cc(NC(=O)CSc2ccc(-c3ccco3)nn2)cc(OC)c1	-12%	-2%	2%	0%	28µM*	35µM*
CCOC(=O)N1CCN(C(=O)CCCCn2c(=S)[nH]c3ccsc3c2=O)CC1	22%	0%	12%[57.1 µM]	1%	79µM*	-3%[57.1 µM]
C/C=C1\COC(C(=O)NCc2ccncc2)(C(F)(F)F)C=C1C=C1CCCCC1 (configuration not stated)	?	nt	-3%	4%	?	18µM*
COc1ccccc1N(CC(=O)NCCN1CCOCC1)S(=O)(=O)c1ccccc1	-9%	-7%	4%	-17%	19%	24%
CC(C)(C)C(=O)CSc1ncccn1	?	-3%	-16%	13%	45µM*	?
COc1ccc(C(=O)N2CCCC(CO)(Cc3ccccc3C)C2)o1 (configuration not stated)	-29%	-1%	0%	-8%	-10%	50µM*
COc1cc(C(=O)NCCCNc2nc3cc(C)c(C)cc3cc2C#N)cc(OC)c1OC	-11%	-6%	79%	4%	79µM*	19%
O=C(CN1C(=O)/C(=C/c2ccco2)SC1=S)Nc1ccc(O)c(C(=O)O)c1	-6%	-35%	6%	-10%	50µM*	5%
SMILES	VDR inh	GCN5L2 inh	TrxR1 substrate	GLS inhibitor	Sfp inh	TrxR1 inh
CCn1c(SCC(=O)N2c3ccccc3Sc3ccccc32)nnc1-c1ccco1	-21%	-6%	9%	-1%	?	20µM*
COc1ccc2[nH]c(-c3ccc(F)cc3F)cc(=O)c2c1	0%	-14%[88.6 µM]	nt	nt	5%	nt
COc1cccc(-n2c(SCC(=O)NCCC3=CCCCC3)nc3n[nH]c(C)c3c2=N)c1	-15%	3%	-6%	20µM*	?	7%[57.1 µM]
CC(C)OC(=O)CSc1nnc(-c2ccncc2)n1N	-5%	0%	-3%	0%	6%	4%
COc1ccc(CNC(=O)COC(=O)c2ccccc2OCC(=O)Nc2ccc(SC(F)F)cc2)cc1	7%	28%	6%	-11%	9%	34%
O=S(=O)(c1ccc(=S)[nH]c1)N1CCN(Cc2ccccc2)CC1	79µM*	1%	2%[57.1 µM]	?	nt	-20%[57.1 µM]
CCOC(=O)N1CCC(NC(=O)c2sc3nc4n(c(=O)c3c2C)CCCC4)CC1	-4%	-3%	1%[57.1 µM]	-8%	19%	16%[57.1 µM]
COC(=O)Nc1cc(C)n(-c2ccccc2)n1	-2%	2%	-18%[57.1 µM]	-8%	16%	22%[57.1 µM]
CN(C)CCN(C(=O)c1ccc(N2C(=O)CCC2=O)cc1)c1nc2cc3c(cc2s1)OCO3	-11%	-4%	2%	0%	1%	?
c1ccc(CNc2nc(N3CCN(Cc4ccccc4)CC3)nc3ccccc23)cc1	2%	-12%	-1%[57.1 µM]	0%	56µM*	2%[57.1 µM]
CCOc1ccc(N2CC(C(=O)N3CCCC3)CC2=O)cc1 (configuration not stated)	-9%	-3%	3%	2%	14%	16%
Cc1ccc(Cn2c(C(C)Nc3nc(-c4ccc(C)cc4)cs3)nc3cc(Cl)c(Cl)cc32)cc1 (configuration not stated)	2%	-12%	7%	10µM*	-14%	5%
CC1(C)Cc2c(C#N)c(N3CCOCC3)nc(-c3ccccc3)c2CO1	-14%	-6%	27%[57.1 µM]	3%	2%	14%[57.1 µM]
CCOC(=O)c1c(NC(=O)c2ccc(C)cc2)sc2c1CC(C)(C)OC2	-21%	-9%	2%[57.1 µM]	-10%	25µM*	25%[57.1 µM]
CN(C)CC(=O)N1CCc2ccccc2C1	12%	-3%	2%	-13%	-13%	7%
Cc1cc(NS(=O)(=O)c2ccc(NC(=S)NC(=O)c3ccc(C(C)(C)C)cc3)cc2)no1	-12%	-8%	3%[0.457 µM]	13%	-10%	45µM*
CC1(C(=O)CSc2n[nH]c(-c3ccccc3Cl)n2)CCC(=O)O1 (configuration not stated)	nt	-70%	nt	nt	50µM*	nt
COc1cc(CNCc2ccccn2)ccc1OCC(N)=O	1%	2%	12%	0%	89µM*	23%
Fc1ccccc1COc1ccc(Br)cc1CNCc1ccncc1	1%	0%	10%[57.1 µM]	14%	79µM*	-11%[57.1 µM]
